The campaign covered roughly 310,000 compounds. About 14,000 (4.5%) showed an effect of 50% or more. The effect is printed as a negative number. The full list was thinned out, with strong results kept by preference.
Target: human ether-à-go-go-related gene (hERG) potassium channel (human, UniProt Q12809)
Assay: primary screen, population patch clamp on CHO cells stably expressing hERG; higher = less effect of the substance
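Further: peak tail current of the secondary pulse compared with the same well before compound.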

human ether-à-go-go-related gene (hERG) potassium channel, sequence (Q12809 whole entry, looked up): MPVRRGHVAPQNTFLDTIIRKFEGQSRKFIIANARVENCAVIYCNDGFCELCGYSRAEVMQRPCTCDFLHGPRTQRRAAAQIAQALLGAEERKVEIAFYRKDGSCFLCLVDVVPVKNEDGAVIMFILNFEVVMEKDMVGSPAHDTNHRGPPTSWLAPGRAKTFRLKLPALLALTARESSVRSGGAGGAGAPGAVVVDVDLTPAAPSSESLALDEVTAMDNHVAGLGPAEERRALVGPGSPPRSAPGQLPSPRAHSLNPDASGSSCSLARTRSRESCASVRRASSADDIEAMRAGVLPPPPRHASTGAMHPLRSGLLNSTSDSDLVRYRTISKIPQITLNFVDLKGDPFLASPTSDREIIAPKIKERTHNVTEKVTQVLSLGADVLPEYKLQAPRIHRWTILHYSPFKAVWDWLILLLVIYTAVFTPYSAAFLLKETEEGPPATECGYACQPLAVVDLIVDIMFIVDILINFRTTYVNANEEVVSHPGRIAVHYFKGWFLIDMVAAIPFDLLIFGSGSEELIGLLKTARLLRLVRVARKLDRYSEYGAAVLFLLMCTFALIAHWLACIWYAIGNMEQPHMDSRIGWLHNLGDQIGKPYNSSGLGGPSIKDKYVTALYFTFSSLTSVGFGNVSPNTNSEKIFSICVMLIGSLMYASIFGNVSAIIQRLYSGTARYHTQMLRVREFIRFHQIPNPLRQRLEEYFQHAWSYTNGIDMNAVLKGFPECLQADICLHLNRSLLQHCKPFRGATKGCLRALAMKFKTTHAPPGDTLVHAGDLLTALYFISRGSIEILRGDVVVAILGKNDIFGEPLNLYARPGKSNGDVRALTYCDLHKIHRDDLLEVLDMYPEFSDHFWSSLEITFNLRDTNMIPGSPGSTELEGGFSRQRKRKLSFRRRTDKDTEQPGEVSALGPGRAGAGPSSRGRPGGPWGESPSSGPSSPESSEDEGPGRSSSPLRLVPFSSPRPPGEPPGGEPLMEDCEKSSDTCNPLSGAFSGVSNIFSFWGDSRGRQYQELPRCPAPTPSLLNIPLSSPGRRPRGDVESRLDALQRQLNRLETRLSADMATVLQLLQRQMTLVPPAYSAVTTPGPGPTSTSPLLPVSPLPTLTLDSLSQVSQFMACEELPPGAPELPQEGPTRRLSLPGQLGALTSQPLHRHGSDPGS

| SMILES | hERG current change (%, negative = inhibition) at 10uM |
| --- | --- |
| CC1Cc2ccccc2N1C(=O)c1ccc(Br)o1 (stereo not shown) | -13.1% |
| CCN(CC(=O)Nc1c(F)cccc1F)C(=O)CCNC(=O)c1ccc([N+](=O)[O-])cc1 | -55.4% |
| CC(C)CC(=O)N(c1ccc(F)cc1)C1C=CS(=O)(=O)C1 (stereo not shown) | 14.4% |
| CC1CCCN(C(=O)c2ccc(Cl)c(S(=O)(=O)N3CCCCCC3)c2)C1 (stereo not shown) | -76.3% |
| CN(C)c1ccc(CNCC2CCCO2)cc1.Cl (stereo not shown) | 10.5% |
| O=C(CN1CCC(n2nnc3cc(F)ccc32)CC1)NCCc1nc2ccccc2[nH]1 | -31.6% |
| CCCCCn1c(=O)c(C(=O)Nc2ccccc2N)c(O)c2ccccc21 | 21.4% |
| CCCCn1c(N)c(N(CCOC)C(=O)c2cc(S(=O)(=O)N3CCOCC3)ccc2F)c(=O)[nH]c1=O | 16.1% |
| c1ccc(Cn2cc(CN3CCCO3)c(-c3ccc4c(c3)OCO4)n2)cc1 | 15.9% |
| COc1cccc(OCC(O)CN2CCN(c3ccccc3)CC2)c1.Cl (stereo not shown) | -43.4% |
| Cc1ccc(-c2cc[n+](Cc3ccccc3)cc2)cc1.[Cl-] | -5.47% |
| CCOc1cccc(=[NH+]C2CCCCC2)c2c(C)n(C)c(C)c12.[O-][Cl+3]([O-])([O-])[O-] | -70.3% |
| CC(=O)Nc1cccc(-c2nc3ccccc3s2)c1 | -13.4% |
| Cc1cccc(Cn2cccc2/C=C2/C(=N)N3C=CSC3=NC2=O)c1 | -1.72% |
| COc1ccc(-n2c(SCC(=O)NCc3cccs3)nnc2-c2ccoc2C)cc1 | -78% |
| Cn1ncc2c(NNC(=O)c3ccccc3Cl)ncnc21 | 10.1% |
| COc1ccc(-n2c(N)c(C(=O)NCc3ccco3)c3nc4ccccc4nc32)cc1OC | 16.7% |
| O=C(CN1CCCCC1)Nc1cc(S(=O)(=O)N2CCOCC2)ccc1N1CCCC1 | 6.08% |
| CSCCC(NC(=O)COc1ccccc1)C(=O)N(C)Cc1ccc(F)cc1 (stereo not shown) | -50.3% |
| COc1ccc(-c2c3c(=O)n(C)c(=O)n(C)c3cn2-c2ccccc2O)cc1 | -9.54% |
| CCn1cc(CN2CCC(C(=O)Nc3cccc(-c4cccc(OC)c4)c3)CC2)c(C)n1 | -46.3% |
| COC(C(=O)Nc1ccc(S(=O)(=O)Nc2c(C)cccc2C)cc1)c1ccccc1 (stereo not shown) | -74.6% |

| SMILES | hERG current change (%, negative = inhibition) at 10uM |
| --- | --- |
| COc1ccccc1N(CC(O)CN1CCOCC1)S(=O)(=O)c1ccccc1 (stereo not shown) | 12.7% |
| COc1ccc(Nc2nc(N)c(C(=O)c3ccc(F)cc3)s2)cc1 | 25.9% |
| CCN1CCN(c2ccc(S(=O)(=O)N3CCCCC3)cc2NC(=O)/C=C/c2ccc(F)cc2)CC1 | -48.1% |
| CC(=O)Nc1ccc(S(=O)(=O)N2CCN(S(=O)(=O)N3CCCCCC3)CC2)cc1 | 8.41% |
| CCOc1ccc(N2CC(NC(=O)c3cccc4ccccc34)CC2=O)cc1 (stereo not shown) | 3.75% |
| COc1ccc(/C=N/NC(=O)c2ccc(C)cc2)cc1CN1CCN(c2ccc(F)cc2)CC1 | -69.8% |
| O=C(NC1CCCCC1)c1ccc(S(=O)(=O)N2CCCCC2)cc1 | -6.43% |
| CSCC(C)N1CCC(N2CCC(C(=O)NCc3ccccn3)CC2)CC1 (stereo not shown) | -9.59% |
| Cc1cccc(OCC(=O)N2CCN(C(=O)COc3ccc(Cl)cc3)CC2)c1 | -72.2% |
| COc1cccc(C2=CC(c3ccc(C)cc3)n3ncnc3N2)c1 (stereo not shown) | -52.4% |
| CC1=CC(C)(C)Nc2ccc(OC(=O)CCN3C(=O)c4ccccc4C3=O)cc21 | 0.14% |
| CCN(CC)S(=O)(=O)c1ccc(OC)c(NC(=O)c2ccc([N+](=O)[O-])cc2)c1 | -34.9% |
| CCCC(=O)Nc1ccc(C(=O)NCc2ccccn2)cc1 | 14.2% |
| CCc1ccc(NC(=O)Nc2cc(C(=O)NCC3CCCO3)ccc2N2CC3CC(C2)c2cccc(=O)n2C3)cc1 (stereo not shown) | -17.6% |
| COCCCN1C(=O)C(=O)/C(=C(/O)c2ccc3c(c2)OCCO3)C1c1ccc(C(=O)OC)cc1 (stereo not shown) | 1.43% |
| CCc1ccc(-c2nc(CN3CCCC(C(=O)O)C3)c(C)o2)cc1 (stereo not shown) | 14.2% |
| COc1ccc(CCN(C)Cc2nc(Cc3ccc(OC)c(OC)c3)no2)cc1OC | 0.332% |
| COc1ccccc1-c1c(C)nn2c(-c3ccccc3)cc(C)nc12 | 3.05% |
| COc1ccc(-c2nc(-c3ccccc3)ncc2S(C)(=O)=O)cc1 | 13% |
| COc1ccc(-c2cc3nc(C)c(CCC(=O)N4CCN(c5ccccn5)CC4)c(C)n3n2)c(OC)c1 | -36% |
| O=C(NC1CCCC1)c1ccccc1OCc1ccccc1 | -39.6% |

From article PMC4336329 (PLoS ONE, 2015)
